Here are results for 49 compounds from PubChem BioAssay AID504333 (National Center for Advancing Translational Sciences (NCATS), 2011).

Among all 360,000 compounds or so, about 16,000 (4.4%) were called active. Inconclusive results (about 9%) are left out. Calls come from the whole dose curve; as a rule, active = well fitted inhibition curve with a large enough effect; inconclusive = small, poorly fitted or top-dose-only effect; inactive = no such curve, though single readings can be large or run the other way. This excerpt belongs to a sample that is enriched for actives.
% is set by controls: 0 for no effect and ±100 for the full control effect; potency is the fitted concentration of half-maximal effect.

The target of this assay is Bromodomain adjacent to zinc finger domain protein 2B (Homo sapiens) (UniProt Q9UIF8). Kind of assay: qHTS Assay for Inhibitors of BAZ2B. Note: nearly all actives have a fitted effect of over 60% in size. The note with it: AlphaScreen BAZ2B-H3K14Ac peptide displacement; series mostly up to 114 µM; activity change, negative = inhibition: at the top concentration. In outline: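 Protein-peptide AlphaScreen: BAZ2B 50 nM, b-H3K14Ac 50 nM, 1x PBS pH 7.4 + 0.01% Tween-20. Preincubation 30 min RT; cpd 30 min RT (top 110 uM); beads 20 min RT, light-protected.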
Bromodomain adjacent to zinc finger domain protein 2B (Homo sapiens), sequence (Q9UIF8 whole entry, looked up, the tested form may be a part): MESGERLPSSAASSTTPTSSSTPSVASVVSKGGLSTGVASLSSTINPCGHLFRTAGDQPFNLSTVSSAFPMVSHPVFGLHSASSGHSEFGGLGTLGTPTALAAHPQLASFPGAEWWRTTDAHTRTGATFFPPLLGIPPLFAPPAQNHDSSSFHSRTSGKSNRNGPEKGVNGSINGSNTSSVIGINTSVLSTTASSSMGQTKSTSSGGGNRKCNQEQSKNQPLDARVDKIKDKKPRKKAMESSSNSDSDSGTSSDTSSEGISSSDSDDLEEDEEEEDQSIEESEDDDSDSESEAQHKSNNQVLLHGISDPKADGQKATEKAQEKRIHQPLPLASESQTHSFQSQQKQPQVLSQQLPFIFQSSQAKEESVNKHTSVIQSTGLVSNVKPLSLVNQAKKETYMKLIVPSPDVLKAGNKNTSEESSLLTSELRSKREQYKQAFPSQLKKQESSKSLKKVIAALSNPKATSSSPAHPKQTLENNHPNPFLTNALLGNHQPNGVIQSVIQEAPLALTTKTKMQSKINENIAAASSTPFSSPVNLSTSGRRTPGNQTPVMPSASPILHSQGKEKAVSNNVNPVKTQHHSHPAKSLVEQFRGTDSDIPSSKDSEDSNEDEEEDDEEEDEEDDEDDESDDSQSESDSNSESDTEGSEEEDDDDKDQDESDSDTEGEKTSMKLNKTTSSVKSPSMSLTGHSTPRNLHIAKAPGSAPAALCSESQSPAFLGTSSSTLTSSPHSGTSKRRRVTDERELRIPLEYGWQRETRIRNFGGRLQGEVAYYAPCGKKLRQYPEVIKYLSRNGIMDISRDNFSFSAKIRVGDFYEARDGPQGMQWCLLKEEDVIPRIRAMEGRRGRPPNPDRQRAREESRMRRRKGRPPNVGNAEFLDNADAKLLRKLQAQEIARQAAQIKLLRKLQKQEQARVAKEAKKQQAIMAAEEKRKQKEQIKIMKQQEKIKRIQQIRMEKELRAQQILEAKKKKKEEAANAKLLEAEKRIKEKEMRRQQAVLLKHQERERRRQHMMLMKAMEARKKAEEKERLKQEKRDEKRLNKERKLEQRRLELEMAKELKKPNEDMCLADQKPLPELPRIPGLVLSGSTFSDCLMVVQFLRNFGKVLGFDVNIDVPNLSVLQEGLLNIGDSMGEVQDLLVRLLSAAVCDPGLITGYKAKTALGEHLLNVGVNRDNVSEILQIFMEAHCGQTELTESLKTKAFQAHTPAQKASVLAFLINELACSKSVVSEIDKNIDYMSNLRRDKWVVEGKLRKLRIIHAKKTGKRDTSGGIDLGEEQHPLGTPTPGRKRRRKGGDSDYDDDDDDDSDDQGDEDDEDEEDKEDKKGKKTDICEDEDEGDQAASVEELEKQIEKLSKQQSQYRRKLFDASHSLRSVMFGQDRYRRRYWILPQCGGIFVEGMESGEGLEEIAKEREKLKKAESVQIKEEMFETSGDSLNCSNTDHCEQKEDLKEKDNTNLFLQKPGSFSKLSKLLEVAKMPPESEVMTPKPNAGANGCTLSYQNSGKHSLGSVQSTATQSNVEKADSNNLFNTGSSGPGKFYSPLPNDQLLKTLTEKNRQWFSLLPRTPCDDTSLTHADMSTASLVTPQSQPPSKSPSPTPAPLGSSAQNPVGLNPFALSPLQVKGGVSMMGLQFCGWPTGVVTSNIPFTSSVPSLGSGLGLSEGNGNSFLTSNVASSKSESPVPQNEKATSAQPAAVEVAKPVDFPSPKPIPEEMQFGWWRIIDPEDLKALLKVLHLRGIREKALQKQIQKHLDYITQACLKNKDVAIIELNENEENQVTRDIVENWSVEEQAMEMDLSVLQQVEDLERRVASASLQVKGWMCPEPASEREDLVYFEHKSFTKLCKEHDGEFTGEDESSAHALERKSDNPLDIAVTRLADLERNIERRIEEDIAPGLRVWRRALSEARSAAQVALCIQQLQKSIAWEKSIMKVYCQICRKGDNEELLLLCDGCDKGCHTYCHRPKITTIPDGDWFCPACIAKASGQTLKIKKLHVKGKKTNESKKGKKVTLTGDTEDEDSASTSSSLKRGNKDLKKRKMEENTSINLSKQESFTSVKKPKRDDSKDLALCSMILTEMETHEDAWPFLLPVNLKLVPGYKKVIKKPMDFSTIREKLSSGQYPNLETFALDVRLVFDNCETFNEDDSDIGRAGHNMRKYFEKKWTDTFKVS
With `S=C(Nc1cccc(Cl)c1)Nc1ccc2c(c1)OCCO2`, the “activity change, negative = inhibition” value was -27% (inactive).
In the case of `Cc1cc(/C=N/Nc2ccc([N+](=O)[O-])cn2)c(C)n1-c1cccc(C(=O)O)c1`, the Potency was 44.7 µM (active).
For the compound `COc1cc(Cl)ccc1Nc1ncc(C(=O)N2CCN(c3ccccc3OC)CC2)c2ccccc12`, the “activity change, negative = inhibition” value was -3.95% (inactive).
Turning to `CCOc1ccc(-c2cc(C)n3nc(C(=O)Nc4ccc(C)c(C)c4)cc3n2)cc1`, the “activity change, negative = inhibition” value is -6.73% (inactive).
`CCCC(c1nnnn1C(C)(C)C)N1CCN(Cc2ccccc2)CC1` (centres undefined): the “activity change, negative = inhibition” value is -9.96% (inactive).
As to `CC1CCN(c2ccc([N+](=O)[O-])cc2C(N)=O)CC1`, the “activity change, negative = inhibition” value is -19.3% (inactive).
For `N#Cc1ccc(OCc2nnc(-c3ccc([N+](=O)[O-])cc3)o2)cc1`, the “activity change, negative = inhibition” value was -18.3% (inactive).
For the compound `CS(=O)(=O)N(CC(=O)N1CCN(Cc2ccccc2)CC1)c1ccc2c(c1)OCCO2`, the “activity change, negative = inhibition” value was 9.43% (inactive).
For `CCC(=O)N1CCc2cc(Br)cc(S(=O)(=O)Nc3ccc(C)cc3C)c21`, the “activity change, negative = inhibition” value was -0.535% (inactive).
As for `CCOC(=O)c1c(C)n(S(=O)(=O)c2ccc(C)cc2C)c2ccc(NS(=O)(=O)c3ccc(C)cc3C)cc12`, the “activity change, negative = inhibition” value was -21.2% (inactive).
With `C=CC[n+]1c(-c2ccc(C)cc2)csc1NNC(=O)Nc1ccccc1`, the Potency is 31.6 µM (active).
Take `N#Cc1c(Cl)nc(-c2cccnc2)nc1-c1ccccc1`: the Potency was 70.8 µM (active).
`Cc1cc(=O)n2[nH]c(-c3cccc(Cl)c3)cc2n1`: the “activity change, negative = inhibition” value was -1.33% (inactive).
For the compound `COc1ccc(NC(=O)c2sc3nc(-c4cc5cccc(OC)c5oc4=O)[nH]c(=O)c3c2C)cc1`, the “activity change, negative = inhibition” value is 5.3% (inactive).
Turning to `COc1cc(OC)cc(C(=O)OCC(=O)Nc2ccc(F)cc2F)c1`, the “activity change, negative = inhibition” value was -10.2% (inactive).
For `Cc1cc(C)c2oc(C(=O)Nc3ccc(S(=O)(=O)N4CCCCCC4)cc3)cc(=O)c2c1`, the “activity change, negative = inhibition” value was -12% (inactive).
Turning to `CCCC(=O)C1=C(N(C)c2ccccc2)CC(C)(C)C(C(=O)OC)C1=O` (centres undefined), the “activity change, negative = inhibition” value is -4.72% (inactive).
Consider `O=c1c2cccnc2n(Cc2cccc(F)c2)c(=O)n1Cc1ccccc1Cl`, for which the “activity change, negative = inhibition” value was 41.6% (inactive).
Still for that read-out and setting: the result for `COc1ccc(OC)c(CNC(=O)CN2C(=O)CCn3nc(-c4cn(C)c5ccccc45)cc32)c1` reads -33.4% (inactive).
As for `CCS(=O)(=O)c1nc(S(=O)(=O)c2ccc(C)cc2)c(NCc2ccc(Cl)cc2)s1`, the “activity change, negative = inhibition” value is -7.97% (inactive).
Take `O=C(CCSCc1ccccc1F)N1CCN(c2ccc(Cl)cc2)CC1`: the “activity change, negative = inhibition” value is 1.82% (inactive).
Same read-out and setting: then `COc1ccccc1-n1c(-c2ccc(C)cc2)cn2c3c(=O)n(C)c(=O)n(C)c3nc12`, with -25.8% (inactive).
On to `Cc1cc(C(=O)NNC(=S)Nc2ccccc2C)cs1`, for which the “activity change, negative = inhibition” value was 4.84% (inactive).
The same measure, in the same setting: then `Cc1cccc(NC(=O)c2cc3c(C)nn(-c4ccccc4)c3s2)c1`, with 5.11% (inactive); and `CCCn1c2ccccc2c2cnn(CC(=O)N3CCCC(C(=O)OCC)C3)c(=O)c21` (centres undefined), with 2.57% (inactive).
As for `O=[N+]([O-])c1c(NCCO)cc(Sc2nc3ccccc3s2)c2nonc12`, the “activity change, negative = inhibition” value is -0.619% (inactive).
On to `Cc1ccc(-c2nn(-c3ccccc3)cc2/C=C/C(=O)Nc2cccc(S(N)(=O)=O)c2)cc1`, for which the “activity change, negative = inhibition” value is -24.1% (inactive).
With `COc1cc(CN2CC(C)CC(C)C2)cc([N+](=O)[O-])c1O` (centres undefined), the “activity change, negative = inhibition” value was -4.76% (inactive).
For `COc1ccc(-n2c(SCC(N)=O)nc3c(oc4ccccc43)c2=O)cc1`, the “activity change, negative = inhibition” value was 3.46% (inactive).
`CCN(CC)c1ccc(/C=N/Nc2nc(C)cc(C)n2)c(O)c1`: the Potency is 25.1 µM (active).
For the compound `OC(COCc1ccco1)CN1CCN(c2ccccc2)CC1` (centres undefined), the Potency was 89.1 µM (active).
For `COc1ccc(CCNC(=O)c2nn(C)c3c2CSc2ccccc2-3)cc1OC`, the “activity change, negative = inhibition” value was -28.5% (inactive).
As for `CCc1cc2c(cc3c(=O)n(CC(=O)N4CCN(c5cc(Cl)ccc5C)CC4)ncn32)s1`, the “activity change, negative = inhibition” value was 5.16% (inactive).
For `CCOC(=O)c1oc2ccc(S(=O)(=O)n3nc(-c4ccccc4OC)cc3N)cc2c1C`, the “activity change, negative = inhibition” value was -16% (inactive).
As to `COc1ccc(C)cc1Nc1nc(C)nc2c1oc1ccccc12`, the “activity change, negative = inhibition” value is -23.2% (inactive).
Take `O=C(O)CCC(=O)NCc1ccc2[nH]c3c(c2c1)CCCC3`: the “activity change, negative = inhibition” value is -1.26% (inactive).
In the case of `CCc1ccc(NC(=O)c2cnc3c(-c4ccccc4)c(C)nn3c2C)cc1`, the “activity change, negative = inhibition” value is 4.97% (inactive).
The same measure, in the same setting: the result for `Cc1ccc(NC(=O)c2cc3cc(C)ccc3n2C)cc1` reads -7.6% (inactive); that for `Cc1ccc2oc3c(c(=O)c2c1)C(c1ccc(O)cc1)N(Cc1ccc2c(c1)OCO2)C3=O` (centres undefined), -0.588% (inactive); that for `COc1ccc(CCNS(=O)(=O)c2cc(-c3cc(C)no3)ccc2C)cc1OC`, -3.59% (inactive).
As to `COCCN1C(=O)N[C@@H](c2ccccc2)C(C(=O)OC)=C1C`, the “activity change, negative = inhibition” value is -4.69% (inactive).
With `CCN1CCN(C(=O)CSc2ccc(C)cc2)CC1`, the “activity change, negative = inhibition” value was -3.19% (inactive).
For the compound `CCOC(=O)c1ccc(NC2=CC(c3ccc(OCC)cc3)N(c3ccc(C(=O)OCC)cc3)C2=O)cc1` (centres undefined), the “activity change, negative = inhibition” value is -14.4% (inactive).
With `CCOc1ccc(C(=O)c2cn(Cc3ccccc3OC)c3ccc(F)cc3c2=O)cc1`, the “activity change, negative = inhibition” value was -19.9% (inactive).
For the compound `COc1ccc(NC(C(=O)Nc2cccc(C(C)=O)c2)c2ccccc2)cc1` (centres undefined), the Potency was 50.1 µM (active).
Regarding `COc1ccc(N2CCN(C3CCCCC3NS(=O)(=O)c3ccccc3)CC2)cc1` (centres undefined), the Potency was 17.8 µM (active).
Turning to `O=C(Nc1nnc(CCOCCOCCc2nnc(NC(=O)c3ccco3)s2)s1)c1ccco1`, the “activity change, negative = inhibition” value was -25.7% (inactive).
Turning to `Nc1ccc(Nc2cc(O)c3ncccc3c2)cc1`, the Potency was 7.08 µM (active).
Take `COc1cccc(N=C2SC(C(=O)Nc3cccc(Cl)c3)CC(=O)N2C)c1` (centres undefined): the “activity change, negative = inhibition” value is 0.78% (inactive).
